Here are results for 40 molecules from PubChem BioAssay AID2778 (National Center for Advancing Translational Sciences (NCATS), 2010).

Inconclusive results are not listed. A number with no mark means an inactive call. Calls of active or inactive are those of the source. Calls follow the shape of the dose curve; as a rule, active = well fitted inhibition curve with a large enough effect; inconclusive = small, poorly fitted or top-dose-only effect, or effect the other way; inactive = flat fitted curve, though single readings scatter. Positions of bridges follow the written chain, without caps; N, C: chain ends. Non-standard residues stand in square brackets, D forms with d. Residues, ends and D or L forms follow the SMILES beside them. ξ: configuration not given here. *: point of attachment. Octanoyl(6-Me) = CCC(C)CCCCC(=O)*; ξThr(3R) = C[C@@H](O)C(N)C(=O)O; dDab = NCC[C@@H](N)C(=O)O; Dab = NCC[CH](N)C(=O)O
% is scaled to controls: 0 for no effect and ±100 for the full control effect; potency is read from the fitted curve at half-maximal effect.

For this assay, the target named is Menin (Homo sapiens) (UniProt O00255). The assay can be described thus: Confirmation of Inhibitors Targeting the Menin-MLL Interaction in MLL Related Leukemias: Confirmation in an HTRF (commercial TR-FRET) Assay using His-tagged menin and biotin-labeled MLL peptide. Conditions: His-menin / biotin-MLL peptide binding; series mostly up to 126 µM; activity change, negative = inhibition: at the top concentration. From the text: qHTS Assay for Inhibitors Targeting the Menin-MLL Interaction in MLL Related Leukemias
Menin (Homo sapiens), sequence (O00255 whole entry, looked up): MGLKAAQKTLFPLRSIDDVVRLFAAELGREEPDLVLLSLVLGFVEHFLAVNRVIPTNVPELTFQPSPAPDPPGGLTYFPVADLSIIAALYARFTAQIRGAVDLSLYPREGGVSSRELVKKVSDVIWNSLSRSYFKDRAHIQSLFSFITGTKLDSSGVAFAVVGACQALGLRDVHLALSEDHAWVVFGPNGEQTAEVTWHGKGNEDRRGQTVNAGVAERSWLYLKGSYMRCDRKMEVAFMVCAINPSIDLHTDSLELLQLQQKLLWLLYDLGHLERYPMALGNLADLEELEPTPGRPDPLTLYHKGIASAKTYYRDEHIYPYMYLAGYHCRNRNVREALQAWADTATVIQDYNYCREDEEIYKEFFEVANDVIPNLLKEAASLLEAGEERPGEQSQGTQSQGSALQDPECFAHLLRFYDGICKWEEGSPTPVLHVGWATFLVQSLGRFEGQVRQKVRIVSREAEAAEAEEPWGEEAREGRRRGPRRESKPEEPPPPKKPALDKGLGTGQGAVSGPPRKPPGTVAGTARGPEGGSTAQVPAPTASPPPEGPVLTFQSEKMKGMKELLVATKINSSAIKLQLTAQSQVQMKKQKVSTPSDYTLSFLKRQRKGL
NIH Chemical Genomics Center [NCGC]
NIH Molecular Libraries Probe Centers Network [MLPCN]
Assay Submitter (PI): Jolanta Grembecka, Tomasz Cierpicki, University of Virginia
Translocations of the MLL (Mixed Lineage Leukemia) gene are frequently found in human leukemias affecting both children and adults. Fusion of MLL to one of more than 60 genes results in generation of oncogenic proteins upregulating Hox genes, which are vital to blood cell development. Patients harboring fusion of the MLL gene suffer from aggressive leukemias and respond poorly to available therapies. All of the oncogenic fusion proteins have a preserved N-terminal fragment of MLL that has been identified to interact with menin. It has been recently discovered that association with menin is critical to the leukemogenic activity of the MLL fusion oncoproteins. Selective targeting of the menin-MLL interaction could provide an attractive therapeutic approach to develop novel drugs for MLL-related leukemias. Small molecules blocking the menin-MLL interaction should reverse the oncogenic potential of MLL fusion proteins.
We have developed and optimized a fluorescence polarization-based assay for the identification of Menin-MLL inhibitors. The assay was run employing two different MLL-derived peptides. The present assay uses a 12 amino acid peptide labeled with fluorescein at its N-terminus. This peptide consists of the menin high affinity binding motif from MLL and is potently bound by menin. Another peptide with a mutated sequence, labeled with Texas Red, was used in parallel as a less stringent screen for inhibitors.
The present assay uses an alternate technology to confirm hits from the primary screen - homogeneous time resolved fluorescence (HTRF).
The Menin protein, the MLL-wild type (w.t.) derived peptide (N-terminal 12 amino acids), the MLL-derived peptide labeled with Texas Red and the MLL-w.t. peptide labeled with Fluorescein were kindly supplied by laboratory of Dr. Jolanta Grembecka, University of Virginia. All protein and peptide solutions were stored in single use aliquots at -80C. The Eu3+ Cyrptate-conjugated mouse monoclonal antibody anti-6 Histidine (Eu3+-AB) and the Streptavidin-XL665 conjugate (XL665) were purchased from Cisbio International (Bedford, MA). All antibody and XL665 conjugate solution stocks were stored in single use aliquots at -20C. The Buffer components for all assays were purchased from Sigma-Aldrich (St. Louis, MO) and Invitrogen (Carlsbad, CA).
1. HTRF reaction buffer: 50 mM Tris-HCl pH 7.5, 50 mM NaCl, 1mM DTT.
Before use, 0.05% BSA is added.
2. His6-Menin protein, MLL-w.t. labeled with biotin.
Stored in singe use aliquots at -80C.
3. MLL-w.t. unlabeled peptide as positive control: 10 uM final in HTRF buffer.
1. Prepare His6-Menin at 200 nM, MLL-w.t.-biotin at 80 nM in HTRF buffer.
2. Prepare His6-Menin at 200 nM, MLL-w.t.-biotin at 80 nM and 10 uM MLL-w.t. unlabeled mixture in HTRF buffer.
3. Dispense 10 ul per well of reagent in step 1 in columns 2, 4-24 in a black 384 well plate, dispense 10 ul per well of reagents from steps 2 in column 1. Incubate plate at ambient for 15 minutes.
4. Transfer 1 uL per well of compound to plate and incubate at ambient for 1 hr.
5. Dispense 10uL of the donor (6His-Cryptate, 3.5 nM final conc.) and acceptor (SA_XL, 10nM final conc.) complex in the HTRF buffer with 0.01% BSA. Incubate for 1h.
For `CC1CCCCN1S(=O)(=O)c1ccc(C(=O)Nc2ccccc2-c2nc3ccccc3[nH]2)cc1` (stereo not given), the “activity change, negative = inhibition” value was -17.5% [at 383 µM].
On to `CN(C)CCCNCC(=O)c1c(-c2ccccc2)n(C)c2ccccc12`, for which the “activity change, negative = inhibition” value was 3.68%.
With `CCC(C)CCCCC(=O)NC(CCN)C(=O)NC(C(=O)NC(CCN)C(=O)NC1CCNC(=O)C(C(C)O)NC(=O)C(CCN)NC(=O)C(CCN)NC(=O)C(CC(C)C)NC(=O)C(Cc2ccccc2)NC(=O)C(CCN)NC1=O)C(C)O` (stereo not given) ({Octanoyl(6-Me)}-[Dab]T[Dab][Dab][Dab]FL[Dab][Dab]T; lactam 4-C; configuration not given here), the “activity change, negative = inhibition” value was -21.9%.
The same measure, in the same setting: the value for `O=C(CSc1nnc(-c2c[nH]c3ccccc23)o1)c1ccc(-c2ccccc2)cc1` was -14.1%; that for `CN(C)c1ccc(N=Nc2ccc(C(=O)O)cc2)cc1` was 4.67%.
Still for that read-out and setting: the value for `O=C(NC(=S)Nc1ccccc1)c1cc(-c2ccccc2)nc2ccccc12` was -1.55% [at 383 µM]; that for `CCC(C)CCCCC(=O)N[C@@H](CCN)C(=O)N[C@H](C(=O)N[C@@H](CCN)C(=O)N[C@H]1CCNC(=O)C([C@@H](C)O)NC(=O)[C@@H](CCN)NC(=O)[C@H](CCN)NC(=O)[C@H](CC(C)C)NC(=O)[C@@H](CC(C)C)NC(=O)[C@H](CCN)NC1=O)[C@@H](C)O` (stereo partly drawn) ({Octanoyl(6-Me)}-[Dab]T[Dab][Dab][Dab][dL]L[Dab][dDab][ξThr(3R)]; lactam 4-C) was -4.21% [at 62.9 µM]; that for `Cc1ccc(C(C[N+](=O)[O-])c2c(C)[nH]n(-c3ccccc3)c2=O)cc1` (stereo not given) was -6.55%.
As for `CN1CCN(CC(=O)c2ccccc2F)CC1`, the “activity change, negative = inhibition” value is 7.33%.
With `CC(c1ccncn1)N(C)Cc1nc(-c2ccc(C(F)(F)F)cc2)no1` (stereo not given), the “activity change, negative = inhibition” value is 7.72%.
On to `CN(C)CCCOc1ccc2c(c1)Sc1ccccc1CC2=O`, for which the “activity change, negative = inhibition” value was -10.1%.
`CC(CC(=O)Nc1nc2ccccc2[nH]1)n1ccnc1` (stereo not given): the “activity change, negative = inhibition” value is 2.97%.
Still for that read-out and setting: the same measure for `CCc1nn(C)c2c(=O)c(=O)c2n(C)[nH]1`: 7.67%.
Turning to `COC(=O)c1cc(CNC(=O)CCCSc2ccccc2)ccc1OC`, the “activity change, negative = inhibition” value is 3.68%.
On the same count and under the same terms, the value for `CN1C[C@@H]2C[C@H]1CN2c1cc2c(cc1F)c(=O)c(C(=O)O)cn2C1CC1` was 5.01%; that for `CCOC(=O)Cn1cnc2scc(-c3ccc(C)c(C)c3)c2c1=O` was -3.26%; that for `O=C(Nc1ccc2c(c1)OCO2)c1ccccc1` was 0.989%.
As for `Cn1c(=O)[nH]c(=O)c2c1nc(Br)n2CCSc1nc2ccccc2o1`, the “activity change, negative = inhibition” value was -2.42% [at 383 µM].
On to `COc1ccc(N(C(=O)c2ccncc2)S(=O)(=O)c2ccc(Cl)cc2)cc1`, for which the “activity change, negative = inhibition” value was 8.53%.
In the case of `O=C(COC(=O)c1ccc(NS(=O)(=O)c2cccs2)cc1)Nc1nc2c(F)c(F)c(F)cc2s1`, the Potency is 39.8 µM (active).
Turning to `CCCN1CCN(CC(O)COC(c2ccc(OC)cc2)c2ccc(OC)cc2)CC1` (stereo not given), the “activity change, negative = inhibition” value was -2.05%.
In the case of `Cc1c(CCOC(=O)CC23CC4CC(CC(C)(C4)C2)C3)sc[n+]1Cc1ccc([N+](=O)[O-])cc1`, the “activity change, negative = inhibition” value is -18.3% [at 383 µM].
In the case of `CC(NC(=O)c1cnc2ccccc2n1)c1ccccc1` (stereo not given), the “activity change, negative = inhibition” value was -5.38% [at 383 µM].
Same read-out and setting: the value for `COc1ccc2nc(NC(=O)CSc3nnc(N)s3)sc2c1` was -7.53%; that for `COc1cccc(-c2nn(-c3ccccc3)cc2/C=C\C(=O)c2cccs2)c1` was 3.61%; that for `COc1ccc(CCNCc2cc(C)n(-c3ccc(OC)cc3)c2C)cc1` was 7.98%.
As to `C/C(=N\Nc1ccc(Cl)c(C(=O)O)c1)c1ccc[nH]1`, the “activity change, negative = inhibition” value was 6.1%.
Same read-out and setting: the value for `Cc1ccccc1-c1n[nH]c(=S)n1C` was 6%.
On the same count and under the same terms, the same measure for `COc1ccccc1CNCC(=O)Nc1ccc(C#N)cc1`: -1.25% [at 383 µM]; for `O=C(O)c1cc(S(=O)(=O)O)cc(Nc2c3ccccc3nc3ccccc23)c1O`: 3.8% [at 383 µM]; for `CCCn1c(=O)c(C(=O)Nc2ccccc2C(=O)OCC)c(O)c2ccccc21`: 2.41% [at 383 µM].
As to `O=C1NC(=S)N/C1=C/c1ccc2ccccc2c1`, the “activity change, negative = inhibition” value was -20.1%.
In the case of `COc1ccccc1N(CC1CO1)S(=O)(=O)c1ccccc1` (stereo not given), the “activity change, negative = inhibition” value was 2.5%.
Regarding `O=C(CS)Nc1ccc2ccccc2c1`, the “activity change, negative = inhibition” value was -22.4%.
On to `Cc1cc2c(c(=O)n1Cc1ccccc1)C1O[C@](c3ccsc3)(Cc3cc(C#N)ccc31)O2`, for which the “activity change, negative = inhibition” value is -8.97% [at 31.5 µM].
As to `Nc1cccc2c1C(=O)N(C(=O)c1ccco1)C2=O`, the “activity change, negative = inhibition” value was 13%.
Consider `Cn1ncc2c(N3CCCCC3)nc(NCCCO)nc21`, for which the “activity change, negative = inhibition” value is -5.5%.
Still for that read-out and setting: the same measure for `CCOc1ccc(C2Nc3ccc4ccccc4c3-c3c2c(=O)oc2ccccc32)cc1` (stereo not given): -28.1%.
For the molecule `COc1cccc(C(=O)/C=C/Nc2ccc(S(=O)(=O)Nc3ccc(C(C)=O)cc3)cc2)c1`, the “activity change, negative = inhibition” value was -17.8% [at 383 µM].
For the molecule `CN(C)CCc1c[nH]c2ccc(CC3COC(=O)N3)cc12` (stereo not given), the “activity change, negative = inhibition” value is -6.18% [at 383 µM].
